# PubChem BioAssay AID588342 (National Center for Advancing Translational Sciences (NCATS), 2011)
# Hit rate of the full screen: of about 360,000 compounds, about 25,000 (6.9%) were called active. Where a call stands in place of a potency, no number is given. Another 9% or so got no clear call; they are omitted. Calls follow the shape of the dose curve; as a rule, active = well fitted inhibition curve with a large enough effect; inconclusive = small, poorly fitted or top-dose-only effect; inactive = flat fitted curve, though single readings scatter. The full list was thinned out, with actives kept by preference.
# Target: Luciferin 4-monooxygenase (Photinus pyralis) (UniProt P08659)
# Sequence (P08659 whole entry, looked up): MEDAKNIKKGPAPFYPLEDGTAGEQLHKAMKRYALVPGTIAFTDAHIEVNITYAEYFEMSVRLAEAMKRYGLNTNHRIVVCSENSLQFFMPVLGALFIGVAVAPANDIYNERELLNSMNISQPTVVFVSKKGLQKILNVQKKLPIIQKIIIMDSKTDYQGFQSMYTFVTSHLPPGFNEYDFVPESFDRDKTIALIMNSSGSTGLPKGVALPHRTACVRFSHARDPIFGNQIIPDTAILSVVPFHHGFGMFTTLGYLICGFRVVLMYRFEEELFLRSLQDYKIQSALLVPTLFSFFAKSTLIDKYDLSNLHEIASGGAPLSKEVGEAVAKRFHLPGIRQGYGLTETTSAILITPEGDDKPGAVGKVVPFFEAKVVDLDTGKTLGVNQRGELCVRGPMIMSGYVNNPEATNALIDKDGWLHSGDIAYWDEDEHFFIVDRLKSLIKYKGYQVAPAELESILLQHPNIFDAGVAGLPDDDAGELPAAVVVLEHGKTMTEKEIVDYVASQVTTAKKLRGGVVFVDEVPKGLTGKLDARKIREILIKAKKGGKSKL
# Test: qHTS profiling assay for firefly luciferase inhibitor/activator using purifed enzyme and Km concentrations of substrates (counterscreen for miR-21 project); also: nearly all actives have a fitted effect of over 55% in size
# Conditions: purified FLuc, luminescence inhibition; series mostly up to 57.5 µM
# Method in brief: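 Biochemical qHTS of compounds, final roughly 60 µM downward over six points, against 10 nM purified firefly luciferase using Km concentrations of substrates (10 uM D-luciferin, 10 uM ATP) in Tris acetate pH 7.5 buffer; luminescence output.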
# Potency is read from the fitted curve at half-maximal effect.
row,Structure (SMILES),Potency
1,COc1ccc(CCNC(=O)c2ccc3c(c2)sc2nc(-c4ccc(C)cc4)cn23)cc1OC,inactive
2,C/C(=N\Nc1ncc(Cl)cc1Cl)c1cccs1,9.53 µM (active)
3,C=CCOc1ccc(/C=C2\SC(=S)N(CCC(=O)O)C2=O)cc1,1.69 µM (active)
4,COc1ccc(CCNC(=O)CCc2c(C)nc3c(c(C)nn3-c3ccc(C)c(C)c3)c2C)c(OC)c1OC,inactive
5,COc1ccc(Br)cc1C(=O)Nc1cccc(C)c1C,inactive
6,O=C(CNS(=O)(=O)c1ccc2ccccc2c1)Nc1ccc(F)c(F)c1F,inactive
7,CC(C)c1nc2oc3c(N4CCN(C)CC4)ncnc3c2c2c1CCC2,inactive
8,CCOC(=O)N1CCN(C(=O)COc2ccc3oc4c(c3c2)CCCC4)CC1,inactive
9,Cc1ccc(CN2CCC(CNC(=O)c3cnn(-c4ccc(C)cc4)c3C3CCN(C(=O)OC(C)(C)C)CC3)CC2)cc1,inactive
10,Cc1cccc(NC(=O)c2nnn(CC(=O)Nc3ccc(C(C)C)cc3)c2N)c1C,inactive
11,COC(=O)c1ccc(NC(=O)c2cc(Cl)ccc2OC)cc1,inactive
12,Nc1ccc(C(=O)NCc2ccccc2)cc1,inactive
13,C=Cc1ccc(Cn2c(C(=O)O)c(CNC3CCCC3)c3ccc(C)cc32)cc1,inactive
14,Cc1ccc(-c2nn(-c3ccccc3)cc2CN(Cc2ccccc2)C(=O)CCC(=O)O)o1,inactive
15,CCC(=O)N1CCc2cc(S(=O)(=O)NC(CC(C)C)C(=O)NCCc3cccc(C)c3)ccc21 (stereo not drawn),inactive
16,Cc1ccc(C)c(N2CCN(C(=O)Cc3c(C(=O)O)c(C)cn3C)CC2)c1,inactive
17,CC(=O)Nc1cccc(-c2csc(Nc3cccc(C)n3)n2)c1,2.39 µM (active)
18,CC(=O)c1cccc(NC(=O)C2CCN(C(=O)c3ccccc3Cl)CC2)c1,inactive
19,CCOC(=O)c1ccc(NC(=O)Cn2cc(S(=O)(=O)Cc3ccccc3F)c3ccccc32)cc1,inactive
20,CCC(=O)N1CCc2cc(S(=O)(=O)NCCC(=O)Nc3cccc(C)c3C)ccc21,inactive
21,C/C=C/c1ccc(OCCOc2ccc(C=O)cc2OC)c(OC)c1,inactive
22,Cc1c(Cl)cccc1NC(=O)Cn1cc(C(=O)c2cccs2)c2ccccc21,inactive
23,O=C(O)c1ccc2c3c(cccc13)C(=O)N(OS(=O)(=O)c1ccccc1)C2=O,26.9 µM (active)
24,O=c1c(=O)n(Cc2c(F)cccc2Cl)ccn1Cc1ccccc1,inactive
25,CO/N=C/c1cn(-c2ccc(Cl)cc2)nn1,inactive
26,COc1cccc(C(=O)N(Cc2cccc(Cl)c2)Cc2ccco2)c1,inactive

row,Structure (SMILES),Potency
1,COc1ccc(CNc2nc(-c3ccc(Cl)cc3)nn2C(=O)c2ccccc2)cc1,inactive
2,CCOc1ccc(Nc2nc3c(S(=O)(=O)c4cccc(Cl)c4)nnn3c3ccsc23)cc1,inactive
3,COc1ccc(C(=O)C[n+]2ccc(N)c(C)c2C)cc1,inactive
4,CN(c1ccc(C(=O)NCCC2=CCCCC2)cc1)S(C)(=O)=O,9.53 µM (active)
5,Nc1c(C(=O)c2cccs2)sc2nsc(SCCN3CCCCC3)c12,5.36 µM (active)
6,O=C(CCc1nc(CN2CCN(S(=O)(=O)c3ccc(Br)cc3)CC2)no1)N1CCCCC1,inactive
7,Cc1ccc(NC(=O)CSc2nc3c(c(=O)[nH]2)CN(Cc2ccc4c(c2)OCO4)CC3)cc1C,inactive
8,O=C(c1c(Cl)nc2sccn12)N1CCCc2ccccc21,inactive
9,Cc1ccc(C)c(CSc2nc(-c3ccco3)nc3c2c(=O)n(C)c(=O)n3C)c1,inactive
10,CN1CCN(c2ccc(S(=O)(=O)Nc3ccccc3)cc2[N+](=O)[O-])CC1,inactive
11,O=C(c1ccc(Cl)c([N+](=O)[O-])c1)N1CCN(c2ccccc2)CC1,inactive
12,CCOC(=O)N1CCN(C(=O)CNC(=O)Cc2ccc(Cl)cc2)CC1,inactive
13,CCn1cc(C(=O)NCc2ccc(OC)cc2OC)c(=O)c2ccc(C)nc21,inactive
14,COc1ccc(NC(C(=O)Nc2cccc(C(C)=O)c2)c2ccccc2)cc1 (stereo not drawn),inactive
15,Cc1nc(N2CCCCC2)sc1C=O,inactive
16,CCOc1ccccc1NC(=O)C1=C(C)Nc2ncnn2C1c1ccc(NC(C)=O)cc1 (stereo not drawn),inactive
17,O=C(CN1C(=O)/C(=C\c2ccccc2F)SC1=S)Nc1nc2ccccc2s1,inactive
18,COc1ccc(Cl)cc1NC(=O)CCC(=O)c1ccc(C)cc1,inactive
19,CCC1CCCCN1S(=O)(=O)c1ccc(NC(=O)c2cc(=O)c3ccccc3o2)cc1 (stereo not drawn),inactive
20,O=C(NCCc1ccccn1)c1cc(-c2ccc(Cl)cc2)nc2ccccc12,16.9 µM (active)
21,Cn1cccc1C(=O)N1CCc2ccccc2C1,inactive
22,CC(C)(C)n1nc2c(c1NC(=O)c1cc3ccccc3o1)CSC2,inactive
23,COc1ccc(C(=O)C2CCCN(C(=O)c3cc(C)on3)C2)cc1F (stereo not drawn),inactive
24,CS(=O)(=O)N1CCc2nc(-c3ccccc3)sc2C1,9.53 µM (active)
25,CCc1ccccc1NC1c2ccccc2C(=O)N1c1cccnc1 (stereo not drawn),inactive
26,Cc1cc(NC(=O)COc2ccc([N+](=O)[O-])cc2)no1,inactive

row,Structure (SMILES),Potency
1,O=C(Cc1ccccc1)NNC(=O)C1CCN(c2ncccn2)CC1,inactive
2,Cc1ccc(Nc2nc(-c3ccc(O)cc3O)cs2)nc1,2.39 µM (active)
3,O=C(NCc1cccs1)C1CCN(S(=O)(=O)c2ccc3c(c2)OCCO3)CC1,inactive
4,CCOc1ccc(/C(O)=C2\C(=O)C(=O)N(c3ccc(OC)cc3)C2c2ccccc2[N+](=O)[O-])cc1 (stereo not drawn),8.49 µM (active)
5,CC(=O)c1ccc(S(=O)(=O)Nc2ccc(-c3ccc4nncn4n3)cc2)cc1,inactive
6,Cc1ccc(NC(=O)C2CCCN2S(=O)(=O)c2cccc3cccnc23)c(C)c1 (stereo not drawn),inactive
7,Cc1cccc(COc2ccccc2/C=N/Nc2ccc([N+](=O)[O-])cc2)c1,inactive
8,COc1cccc(-c2coc3cc4oc(=O)c(CC(=O)O)c(C)c4cc23)c1,19 µM (active)
9,CCOCCCNC(=O)c1c(NC(=O)c2nc(SC)ncc2Cl)sc2c1CCCC2,inactive
10,C#CCN1CC(C)/C(=N/O)CC1C (stereo not drawn),inactive
11,C[C@@H]1NC(=O)[C@@]2(C)[C@@H](c3ccccc3)[C@H]3COc4ccccc4[C@@H]3N2C1=O,inactive
12,CCOC(=O)c1ccc(NC(=O)C2CC(=O)N(c3ccc(C(C)C)cc3)C2)cc1 (stereo not drawn),inactive
13,CCCCNC(=O)Cn1nc(C)c(S(=O)(=O)N2CCOCC2)c1C,inactive
14,Cc1nn(CC(=O)Nc2ccc3c(c2)nc(CN2CCCCC2)n3C)c(=O)c2ccccc12,inactive
15,CC(=O)Nc1ccc(-c2nc3ccccc3o2)cc1,3.01 µM (active)
16,Cc1cc(NC(=O)COn2nnc3ccccc32)no1,inactive
17,CC(=O)c1cc2c(cc1N)OCO2,inactive
18,COc1ccc(Nc2cc(=O)oc3ccccc23)cc1,inactive
19,COC(=O)CC1=NN(c2ccccc2)C(=O)C1,inactive
20,Cc1ccc(-c2nc3cccc(C)n3c2Nc2ccc3c(c2)OCCO3)cc1,inactive
21,COc1ccccc1N1CCN(S(=O)(=O)CCNC(=O)COc2ccc(F)cc2)CC1,inactive
22,O=c1[nH]n(-c2ccc([N+](=O)[O-])cc2)c(=O)c2ccccc12,inactive
23,Cc1cc(C)cc(NC(=O)C(c2ccccc2)N2CCN(CC(=O)N3CCCC3)CC2)c1 (stereo not drawn),inactive
24,Cc1cc(C)cc(OCC(=O)Nc2c(C(=O)c3ccccc3)oc3ccccc23)c1,inactive
25,O=C(NCCSc1ccccc1)c1ccco1,23.9 µM (active)
26,CCc1c(C)nc2cc(-c3cccs3)[nH]n2c1=O,16.9 µM (active)

row,Structure (SMILES),Potency
1,Cc1nc2ccn(Cc3cccnc3)c(=O)c2cc1C(=O)N1CCN(c2ccccc2F)CC1,inactive
2,O=C(CSc1nc2c(c(=O)[nH]1)CN(Cc1ccc(F)cc1)CC2)Nc1ccccc1Cl,inactive
3,Cc1ccsc1-c1cc(C(=O)O)c2c(ccc3ccccc32)n1,5.36 µM (active)
4,Oc1ccc(/C=N/Nc2nc(-c3ccccc3F)nc3ccccc23)c(O)c1,10.7 µM (active)
5,O=C(CCn1c(=O)c2ccccc2n(Cc2ccc(Cl)cc2)c1=O)NCc1ccc2c(c1)OCO2,inactive
6,O=C(/C=C/c1ccc2c(c1)OCO2)NCc1cn2cc(Cl)ccc2n1,inactive
7,Cc1ccc(S(=O)(=O)c2ccc(Cl)cc2)cc1S(=O)(=O)NC(C(=O)O)C(C)C (stereo not drawn),inactive
8,O=C(O)c1ccc(/C=N/NC(=O)c2ccc(Br)cc2)cc1,15.1 µM (active)
9,CCCN(CCC)CCCNC(=O)Cn1cc2c(n1)-c1c(oc(C(=O)N3CCCC3)c1C)CC2,inactive
10,CCCCC12CN3CC(C)(CN(C1)C3c1ccc(O)c(OC)c1)C2=O (stereo not drawn),inactive
11,CCOc1cc(/C=C2/C(=N)N3OC(C)=CC3=NC2=O)ccc1OC,inactive
12,O=C(CCCOc1ccccc1)Nc1cccc(C(=O)O)c1,15.1 µM (active)
13,COc1ccc(/C=N/NC(=O)c2ccc3c(c2)OCCO3)c(OC)c1,9.53 µM (active)
14,CCOc1ccccc1CNC(=O)c1ccc2c(c1)nc1n2CCC(C)C1 (stereo not drawn),inactive
15,COc1cccc(CNC(=O)c2ccc3c(c2)sc2nc(-c4cccc(OC)c4)cn23)c1,inactive
16,CCOc1ccc(-c2nonc2NC(=O)c2oc3ccc(CC)cc3c2C)cc1,inactive
17,CSc1ccc(C2C(C(=O)Nc3ccccc3)=C(C)Nc3nc4ccccc4n32)cc1 (stereo not drawn),inactive
18,Cc1cccc(C)c1-n1ncc(C(=O)NCCCN2CCCCC2)c1C1CCN(C(=O)OC(C)(C)C)CC1,inactive
19,CCN(CC(=O)Nc1ccc(NC(C)=O)cc1)C(=O)CSC(=S)N1CCCC1,inactive
20,c1ccc(-c2cc(-c3nnc4sc(-c5ccccn5)nn34)[nH]n2)cc1,10.7 µM (active)
21,CNc1nc(-c2ccccc2)cc(-c2ccccc2)n1,inactive
22,Cc1cc(=O)[nH]c(N/N=C/c2ccc3c(c2)OCCO3)n1,10.7 µM (active)
23,COc1ccc(-n2nc3c(c2NC(=O)c2ccc(N4C(=O)CCC4=O)cc2)CSC3)cc1,inactive
24,Cc1ccc2oc3c(c(=O)c2c1)C(c1ccc(O)cc1)N(Cc1ccc2c(c1)OCO2)C3=O (stereo not drawn),inactive
25,COc1ccc(/C=C/C(=O)c2ccc(OC)cc2O)cc1,7.57 µM (active)
